Among the data in PubChem BioAssay (NCATS) are Potency values, retold here.

SMILES strings stand for the structures. Inconclusive results are not listed. A call without a number means that no potency is given here. Activity calls are given as the source filed them. Calls come from the whole dose curve; as a rule, active = well fitted inhibition curve with a large enough effect; inconclusive = small, poorly fitted or top-dose-only effect; inactive = flat fitted curve, though single readings scatter.
Potency is the fitted concentration of half-maximal effect.

This experiment relates to CP325. Kind of experiment: qHTS profiling for inhibitors of Plasmodium falciparum proliferation (AID 504749). Note: nearly all actives have a fitted effect of over 60% in size. As to conditions: P. falciparum in erythrocytes, SYBR Green DNA, 72 h; series mostly up to 28.7 µM. A digest of the protocol:
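SYBR Green fluorescence (ex 485 nm, em 535 nm) reports parasite DNA after 72 h compound exposure of infected red cells at 0.3% parasitemia, 2.5% hematocrit; signal normalized to 0.29 uM artemisinin and vehicle wells.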
Take `O=C(CCCN1CCC(n2c(=O)[nH]c3ccccc32)CC1)c1ccc(F)cc1`: the Potency is 5.1 µM (active).

With `CC[C@]1(O)CC[C@H]2[C@@H]3CCC4=CCCC[C@@H]4[C@H]3CC[C@@]21C`, the Potency entry was “inactive”. Consider `Cc1c(Cl)c(=O)oc2cc(OP(=O)(OCCCl)OCCCl)ccc12`, for which the Potency is 13.5 µM (active).

For the compound `CCCCCCCCC(=O)NCc1ccc(O)c(OC)c1`, the Potency entry is “inactive”. On to `c1cc2c(c(N3CCNCC3)c1)OCCO2`, for which the Potency entry was “inactive”. The same measure for `C=CCOC(Cn1ccnc1)c1ccc(Cl)cc1Cl` (stereo not given): 15.1 µM (active); for `Clc1ccc(CO/N=C(\Cn2ccnc2)c2ccc(Cl)cc2Cl)c(Cl)c1`: 13.5 µM (active); for `C[C@]12Cc3nonc3C[C@@H]1CC[C@@H]1[C@@H]2CC[C@@]2(C)[C@H]1CC[C@]2(C)O`: “inactive”. In the case of `ClC1=C(Cl)C2(Cl)C(CBr)CC1(Cl)C2(Cl)Cl` (stereo not given), the Potency result was “inactive”. The same measure for `CN1C[C@@H](NS(=O)(=O)N(C)C)C[C@@H]2c3cccc4c3c(cn4C)C[C@H]21`: “inactive”; for `O=C(NC(=O)c1c(F)cccc1F)Nc1cc(Cl)c(OC(F)(F)C(F)C(F)(F)F)cc1Cl` (stereo not given): “inactive”. For `CNC(=O)Oc1cccc2ccccc12`, the Potency entry was “inactive”. In the case of `COC(=O)C1=CCCN(C)C1`, the Potency entry was “inactive”.

Consider `COCC(=O)N(c1c(C)cccc1C)C(C)C(=O)OC` (stereo not given), for which the Potency result is “inactive”. As for `COc1ccc(C(=O)N2CCCC2=O)cc1`, the Potency entry was “inactive”. In the case of `Oc1c(Br)cc(Br)cc1Br` it was “inactive”. `CC(C)(O)C(Cl)(Cl)Cl`: the Potency was 12 µM (active). As to `CN1CCc2cc(Cl)c(O)cc2[C@H]2c3ccccc3CC[C@@H]21`, the Potency entry is “inactive”. With `OC(O)C(Cl)(Cl)Cl`, the Potency result is “inactive”. In the case of `C[N+](C)(C)CCOC(=O)C(O)(c1ccccc1)c1ccccc1` it was “inactive”.
